Measured values: PubChem BioAssay AID1498 (National Center for Advancing Translational Sciences (NCATS), 2009)
Records with an inconclusive call do not appear. Calls of active or inactive are those of the source. The call rests on the fitted dose curve.

Test: Confirmation Concentration-Response Assay for Modulators of Lamin A Splicing
Details: HeLa lamin A splicing GFP/RFP minigene, Acumen, 48 h; RFP activity: RFP channel at top concentration, at 46.1 µM; ratio activity: GFP/RFP ratio at top concentration, at 46.1 µM; series mostly up to 46.1 µM; GFP activity change, negative = decrease: at the top concentration
From the text: NCGC Assay Overview: Hutchinson-Gilford Progeria Syndrome (HGPS) is a pediatric premature aging disease caused by a spontaneous mutation in the lamin A/C (LMNA) gene. The mutation activates a cryptic splice site in the LMNA pre-mRNA which results in production of a pre-lamin A protein that cannot be processed properly. The mutant protein accumulates in the nucleus and negatively affects numerous cellular functions. Correction of the splicing defect in HGPS patient cells using a targeted oligonucleotide (exo11) leads to reversal of the cellular disease phenotypes. To identify small molecule modulators of aberrant LMNA splicing, a homogenous assay was constructed in HeLa cells that used a GFP containing minigene to report on correction of aberrant splicing in lamin A and a RFP (DsRed2) to report on cell viability, uniformity and nonspecific effects on the assay signal. This assay was adapted to laser-scanning microplate cytometry (Acumen, TTP Labtech) where miniaturization of the assay to a 1,536-well plate format was possible. Select compounds active in the primary screen (AID 1487) were chosen for confirmation based on potency, efficacy, SAR and activity in other assays in PubChem and at NCGC. References: Bowen, W. P.; Wylie, P. G. Application of Laser-Scanning Fluorescence Microplate Cytometry in High Content Screening. Assay Drug Dev Technol 2006;4:209-221. Scaffidi P, Misteli T. Reversal of the cellular phenotype in the premature aging disease Hutchinson-Gilford progeria syndrome. Nat. Med. 2005;11:440-445.
NCGC Assay Protocol Summary: Reagents/Controls: Stable clones expressing DsRed2 and lamin A-EGFP were generated by Cell and Molecular Technologies in S3 HeLa cells. HeLa cells were prepared for the assay when they were 70-90% confluent. The cells were counted and resuspended in Opti-MEM I (no phenol red; Gibco), 2% FBS, 1% penicillin/ streptomycin (Gibco) at concentration of 120 cells/uL concentration. The suspension was passed through a Falcon basket filter with pore size 40um (Beckton Dickson). Control titrations: column […] 1536-well plate contained a sixteen point titration (1:2 dilutions) in duplicate of ancitabine (Sigma: A8598) beginning at 40 uM final concentration. Column 2 contained a sixteen point titration (1:2 dilutions) of cycloheximide beginning at 1.4 mM final concentration. Column 3 contained ancitabine at 40 uM and column 4 contained was the vehicle control (0.5% DMSO final concentration). Assay Steps: 5 uL of HeLa cells were plated in Aurora LoBase black clear bottom (cyclic-olefin polymer) 1536-well plates at a final density of 600 cells/well. Controls and library compounds were added with a 1536-well pin array using the Kalypsys pin-tool. The plates were then incubated for 48 hrs in a cell-culture incubator (37 °C; 5% CO2, 98% humidity). Following incubation the plates were read on the Acumen Explorer using the 488 nm laser. Data was collected on objects between 10 and 100 um in size. Cell objects were defined by a 15 um width x 10 um depth filter. The ratio of the total object intensity in PMT1 (500-530 nm emission; GFP) over PMT3 (575-640 nm emission; RFP) was calculated for analysis. Keywords: NIH Roadmap, MLSCN, MLI, MLSMR, qHTS, NCGC, lamin A, Progeria, RNA splicing.

SMILES	ratio activity [%]	GFP activity change, negative = decrease	RFP activity [%]
CC(=O)c1c(C)[nH]c(C(=O)Nc2c(C)n(C)n(-c3ccccc3)c2=O)c1C	-9.7	-2.29% (inactive)	1.7
Cc1noc(C)c1-c1ccc2ncnc(NCc3cccc(-c4ccccc4)c3)c2c1	-27.8	1.82% (inactive)	22.9
O=C(c1ccc(Cl)c(Cl)c1)N1CCC(=O)N(C(COCc2cccc(C(F)(F)F)c2)Cc2ccccc2)CC1 (configuration not stated)	-24.5	-32.8% (inactive)	13.3
Cn1c(Sc2ccccc2Cl)c(C=O)c2ccccc21	0.328	-13.3% (inactive)	-2.07
Cc1cc(Nc2ccccc2)nc2cc(O)ccc12	-18.8	-18.1% (inactive)	11.6
Cc1cccc(C)c1OC[C@H](C)N	-11.5	-32.5% (inactive)	-24.1
C/C(=N\NC(=O)C(c1ccncc1)N1CCOCC1)c1ccc(Br)cc1 (configuration not stated)	-18.1	-10.9% (inactive)	7.84
CC1=NS(=O)(=O)c2cc(Cl)ccc2N1	-9.16	-18.6% (inactive)	-10.7
Cc1cc(/C=N/n2cnnc2)c(C)n1-c1cccc(C(=O)O)c1	-3.02	-22.5% (inactive)	-18.9
O=C(COc1ccc(Br)cc1)NNC(=S)NC(=O)c1ccccc1[N+](=O)[O-]	-24.6	-24.3% (inactive)	11.7
COc1ccc(O)c(/C=N/NC(=O)c2ccc(OCc3cccc(Br)c3)cc2)c1	-5.52	-21.1% (inactive)	-32.5
CC(=O)Nc1ccc(-c2csc(NC(=O)C3CCN(S(=O)(=O)c4cccs4)CC3)n2)cc1	-13.5	-2.98% (inactive)	16.5
COc1ccc(C=C(c2nc3ccccc3s2)c2nc3ccccc3s2)cc1O	-10.5	-13.6% (inactive)	-2.53
O=C(Nc1ccc(F)cc1)c1nc[nH]c1C(=O)Nc1ccccc1[N+](=O)[O-]	-10.8	-23.1% (inactive)	-25.1
